Rows were chosen to be rich in hits. Some 19% of all compounds tested hit in one or more screens of this group.
HT1080 IDH1KD tx: toxicity to HT-1080 IDH1 knockdown cells (counter line) | HT-1080 IDH1 knockdown viability, ATP luminescence, 48 h | actives 2% (n = 360,000) | AID 686971 | Potency, µM (top dose mostly 46.1 µM), without a hit: top-dose activity, negative = toxicity, usual class: cytotoxic;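 further: potency means the concentration at half of the fitted maximal effect; 0% = DMSO wells and -100% = cell-free medium wells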
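CellTiter-Glo luminescence after 48 h compound exposure at 37 degrees C of IDH1-knockdown HT-1080 cells in 5% FBS RPMI. %Activity scaled between DMSO wells and cell-free media wells, with curves fitted and assigned curve classes.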
TDP1 cell CPT: DT40-hTDP1 cell growth loss with CPT | chicken DT40 Tdp1-/-;hTDP1 cells + 20 nM CPT, ATP luminescence, 48 h | Potency, µM (series often up to 46.2 µM), without a hit: at the highest dose activity change, negative = growth inhibition, hits mostly inhibitors | actives 12% (n = 420,000); further: potency means the concentration at half of the fitted maximal effect; nearly all actives have a fitted effect of over 55% in size
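Chicken DT40 Tdp1-/- cells stably complemented with human TDP1 were seeded at 400 cells/well in medium containing 20 nM camptothecin, exposed to pin-transferred compounds, and grown at 37 °C for at least 48 hr. Viability was read as ATP luminescence.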
IL1B secr inh: inflammasome signaling inhibition, IL-1 beta readout; AID 743279; actives 4.7% (n = 360,000); activity change, % at 57.5 µM; THP-1 LPS/ATP IL-1B secretion, AlphaLISA, 16 h; hits give low values; in the data active means activity change below about -50%; inconclusive means mostly about -30% to -49%
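THP-1 cells pretreated 1 hr with compounds (up to 57.5 uM final), then stimulated with LPS (250 ng/mL final) plus ATP (1.25 mM final); secreted IL-1B measured by AlphaLISA after 16 hr, decreased signal indicating inhibition.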
HT1080-NT tox: kills 2HG-producing HT-1080-NT fibrosarcoma cells; HT-1080-NT fibrosarcoma viability, CellTiter-Glo ATP luminescence, 48 h; AID 686970; actives 1.6% (n = 360,000); Potency, µM (highest dose often 46.1 µM), inactives show at the top dose activity, negative = less viability, actives largely listed as cytotoxic;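 further: NT is the 2HG producing partner of a matched IDH1 knockdown line; potency means the concentration at half of the fitted maximal effect; 0% = DMSO-treated cells and -100% = media-only wells without cells; nearly all actives have a fitted effect of over 55% in size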
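Viability by CellTiter-Glo luminescence after 48 h compound exposure at 37C of HT-1080-NT cells (750/well, RPMI, 5% FBS). % activity scaled between DMSO wells and medium-only wells, then curve-fitted and categorized by curve class.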
DT40 TDP1 no CPT: qHTS for Inhibitors of human tyrosyl-DNA phosphodiesterase 1 (TDP1): qHTS in cells in absence of CPT; DT40 Tdp1-/- hTDP1 cells, no CPT, ATP luminescence, 48 h; Potency, µM (series often up to 46.2 µM), for inactives: top-dose activity change, negative = growth inhibition, most hits filed as inhibitors; actives 15% (n = 420,000); further: potency means the concentration at half of the fitted maximal effect; nearly all actives have a fitted effect of over 55% in size
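Cells were dispensed at 400 per well, compounds added by pin tool, plates incubated ≥48 hr at 37 °C, then CellTiter-Glo added for 30 min at room temperature before luminescence reading. Line: DT40 Tdp1-/- complemented with hTDP1; camptothecin omitted.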
* hit, by the source's call; i = inactive; ? = inconclusive; / = not tested or not shown; ! = a repeat was not active; [ ] = remark or other dose. Unless noted, the call rests on the fitted dose curve; in most records, active means well fitted curve in the direction sought with a large enough effect; inconclusive means small, poorly fitted or top-dose-only effect, or another doubt; inactive means no such curve, though single readings can be large; an effect the other way counts as inactive or inconclusive. Unless noted, on the % scale 0 is the no-effect control and ±100 the full control effect.

SMILES | HT1080 IDH1KD tx | TDP1 cell CPT | IL1B secr inh | HT1080-NT tox | DT40 TDP1 no CPT
COc1ccc(-c2nc3ccccc3n3c(-c4cccc(C)c4)c4c(=O)n(C)c(=O)n(C)c4c23)cc1OC | / | 16.4µM* | / | / | 18.4µM*
O=C(NCCN1CCC(n2c(=O)[nH]c3ccccc32)CC1)c1c(F)cccc1F | 6.2% | -23.3% | -64.1* | 3.6% | -32.5%
CC(=NO)C1CCC2C3CCC4=CC(=NO)CCC4(C)C3C(=O)CC12C (stereo not drawn) | -9.2% | 13µM* | 44.0 | -1.4% | 16.4µM*
Cc1ccc(CNc2nc(C)cs2)cc1 | -4.3% | -2.8% | -58.0* | 1.9% | -28.1%
CCc1nc2c(OCC(=O)C(C)(C)C)cccn2c1N(C)C(=O)c1ccc(C)cc1 | 17.8% | ? | -18.2 | 13.4% | ?
CN(C)c1ccc(NC(=O)C(=O)C2C(=O)Nc3ccccc32)cc1 (stereo not drawn) | -5.7% | -21.2% | -4.2 | -2.2% | -21.6%
COc1cccc(C(=O)N(Cc2nc(-c3ccc(C)cc3)no2)C(C)C)c1 | -21.9% | 18.4µM* | -1.0 | -1.3%[9.24 µM] | ?
CCCCCNC(=O)C(c1ccc(-c2ccccc2)cc1)n1c(=O)c(-c2ccccc2)nc2ccccc21 (stereo not drawn) | 18.9% | ? | 51.6 | 19.8% | ?
COc1ccc(NC(=O)CCCCCn2nnc3ccccc3c2=O)cc1 | -10.4% | -20.0% | -6.0 | -20.4% | -51.6%
COc1ccc2nc(SCC(=O)NC3(C#N)CCCCC3)[nH]c2c1 | -4.6% | -25.6% | -7.6 | -1.1% | -19.2%
COC(=O)c1ccc(-c2ccc(/C=N/NC(=O)Cc3nnc(N)s3)o2)cc1 | -1.2% | 1.0% | -85.7* | -0.7% | ?
COc1ccc2nc(N3C(=O)/C(=C/c4ccc(Cl)cc4)NC3=S)sc2c1 | 21.3% | ? | 21.8 | 14.5% | 20.6µM*
Cc1ccc(C(=O)Nc2cccc(C(F)(F)F)c2)cc1Nc1cnccn1 | 0.0% | 23.1µM* | 11.0 | -1.3% | 16.4µM*
COc1ccccc1CN1C[C@@H]2C[C@@H](C3=Cc4cccc(OC)c4OC3)N3CCC[C@@]23C1=O | -25.4% | ? | -17.5 | -8.0% | ?
O=C(Nc1ccc2c(c1)OCO2)c1cc(C2CCCCN2S(=O)(=O)c2cccs2)on1 (stereo not drawn) | -21.6% | ? | -14.3 | -7.6% | 23.1µM*
O=C1NC(=O)C2(CCC(C3CCCCC3)CC2)N1 (stereo not drawn) | 6.6% | -7.9% | 4.9 | 10.1% | -9.8%
O=C(c1ccc(S(=O)(=O)c2ccc(Cl)cc2)cc1)N1CCOCC1 | 4.6% | -14.1% | -0.9 | 8.2% | ?
O=C(Nc1cn(-c2ccccc2)nc1-c1cccs1)c1ccco1 | -2.6% | ? | -26.3 | 0.0% | ?
CCOc1ccc(NC(=O)NNC(=O)c2cc3ccccc3cc2O)cc1 | -0.1% | 7.0% | 5.5 | 13.1% | 5.1%
CC1CN(S(=O)(=O)c2ccc(C(=O)N(CCCN(C)C)c3nc4cc5c(cc4s3)OCCO5)cc2)CC(C)O1 (stereo not drawn) | 7.2% | -26.7% | ? | 0.9% | -26.3%
NCC12CC3CC(C1)CC(c1ccc(Cl)cc1)(C3)C2 | ? | 6.51µM* | -89.3* | 23.1µM* | 6.51µM*
CCOC(=O)C1CCN(C(=O)c2cccc(S(=O)(=O)N3CCCc4ccccc43)c2)CC1 | -1.9% | ? | -6.9 | -4.6% | 23.1µM*
Cc1ccc(N2CC(C(=O)NCCS(=O)(=O)N3CCN(c4ccccc4F)CC3)CC2=O)cc1 (stereo not drawn) | 8.0% | 14.6µM*! | -4.5 | 13.3% | ?
CC(C)C[C@@H](CNCC(=O)[C@H](C)NC(=O)c1[nH]cnc1C(=O)N[C@@H](C)CN)NC(=O)c1nc[nH]c1C(=O)N[C@@H](CC(=O)O)C(=O)O | 7.7% | 1.3% | 16.6 | 2.1% | -5.9%
Nc1nnc(SCC(=O)c2ccco2)s1 | 0.2% | -4.4% | 11.0 | -0.8% | -5.9%
SMILES | HT1080 IDH1KD tx | TDP1 cell CPT | IL1B secr inh | HT1080-NT tox | DT40 TDP1 no CPT
COc1ccc(NC(=O)C2CCCN2S(=O)(=O)c2cccc3cccnc23)c(OC)c1 (stereo not drawn) | -1.1% | ? | 41.7 | -3.5% | ?
O=C(NNC(=O)c1ccccc1O)c1ccc(Cl)c(S(=O)(=O)N2CCc3ccccc32)c1 | ? | 20.6µM* | 96.6 | ? | 20.6µM*
CC(C)(C)C(=O)OCCNc1nc(-c2ccccc2)nc2ccccc12 | 7.6% | ? | -54.1* | 11.1% | 20.6µM*
COc1ccc(-c2c[n+]3c(n2-c2ccccc2)SCC3)cc1 | ? | 8.2µM* | -5.6 | -23.4% | 4.61µM*
COc1ccc(NC(=O)c2cccc(N3C(=O)C4C5C=CC(C6CC56)C4C3=O)c2)cc1 (stereo not drawn) | -0.3% | ? | 0.0 | -14.3% | 20.6µM*
Cc1csc2c(=O)n(CCO)c(=O)[nH]c12 | -2.8% | -19.1% | -4.2 | 7.1% | -6.3%
COc1ccc(NC(=O)C(=O)N/N=C\c2ccc(CNC(=O)C(=O)Nc3ccc(C)c(C)c3)o2)c(OC)c1 | 3.1% | 5.17µM* | 28.0 | -4.5% | 9.2µM*
CC(C)c1ccc(C2N3CC4(C)CN2CC(c2ccccc2)(C3)C4=O)cc1 (stereo not drawn) | / | ? | / | / | 18.4µM*
CC1(C(=O)NS(=O)(=O)c2cccc(F)c2)CCN1C(=O)C1(c2ccc(Cl)cc2)CCC1 (stereo not drawn) | 11.0% | -23.5% | 0.0 | -11.9% | 1.7%
CCS(=O)(=O)N1Cc2ccccc2CC1C(=O)N(C)CC(=O)Nc1cccc(F)c1 (stereo not drawn) | 2.8% | -9.8% | -7.3 | -0.3% | -0.6%
COc1cc(CN2CCC(N3CCC(C(=O)N4CCCC4)CC3)CC2)cc2c1OCO2 | 1.5% | 10.9% | 6.3 | -23.2% | ?
CCOc1ccc(CCNC(=O)c2cn(-c3cccc(OC)c3)c(=O)c3ccccc23)cc1 | / | ? | / | / | 20.6µM*
O=C(NCCC1CCCCN1S(=O)(=O)c1ccccc1)C(=O)Nc1ccccc1F (stereo not drawn) | -17.2% | 18.4µM* | 14.1 | -12.7% | 23.1µM*
Cn1ccc2c(-c3ccc(C(C)(C)C)cc3)cc3c(c21)C1CCC3O1 (stereo not drawn) | ? | ? | 8.1 | ? | 23.1µM*
CCOC(=O)/C=c1/s/c(=C/c2ccc3cc(OC)ccc3c2)c(=O)n1CC(=O)NCC1CCCO1 (stereo not drawn) | 13.5% | 16.4µM* | 0.0 | 4.8% | 10.3µM*
CC(C)(C)NC(=O)CN1C(=O)c2cccc3cccc1c23 | -0.7% | 4.6% | -4.2 | -1.1% | -27.8%
CN(C)S(=O)(=O)c1ccc(NC(=O)CSc2nc3ccccc3n2-c2ccccc2)cc1 | -2.0% | ? | -6.4 | -7.8% | 20.6µM*
COc1ccc(-c2noc(CN(C(=O)C(C)(C)C)C(C)C)n2)cc1 | 9.0% | ? | -3.5 | 7.8% | ?
CC(C)(C)c1ccc(OCC(=O)Nc2ccncc2)c(Br)c1 | -25.7% | 8.2µM* | 39.5 | -28.3% | 7.31µM*
CSc1nn(Cc2ccccc2C)c(NC(C)=O)c1S(=O)(=O)c1ccc(C)cc1 | / | ? | / | / | 14.6µM*
